Source: the supplement of paper PMC6555819

Experiments:
Assay in all cases: PBM binding z-score (relative to random genomic background probes); higher = stronger binding; sequences stand for … in GC…GCGATTGACAGCGTAGAATGAAGG
[1] = test system: RARb homodimer (NR concentration 270 nM)
Method in brief: (§1)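 Ligand-free nuclear receptor dimers were applied to custom Agilent 4×180K protein-binding microarrays whose double-stranded probes carried direct-repeat seeds, single-nucleotide variants, half-site ablations and random human genomic background sequences in 34-nt variable regions. Incubation lasted 1 h. Binding z-scores were computed against the random background probes from regression-normalized fluorescence.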

[2] = test system: RARg:RXRa (NR concentration 270 nM, RXRa partner concentration 90 nM)
Method in brief: as §1

[3] = test system: RARg homodimer (NR concentration 270 nM)
Method in brief: as §1

[4] = test system: RXRa DBDmut IVT, anti-RXR (DBD mutation: RXRa K156A/R161A, NR concentration 90 nM)
Method in brief: as §1

[5] = test system: RXRa homodimer (NR concentration 180 nM)
Method in brief: as §1

[6] = test system: THRa:RXRa (NR concentration 90 nM, RXRa partner concentration 90 nM)
Method in brief: as §1

[7] = test system: THRa homodimer (NR concentration 90 nM)
Method in brief: as §1

[8] = test system: VDR homodimer (NR concentration 270 nM)
Method in brief: as §1

Sequence | PBM binding z-score [1] | PBM binding z-score [2] | PBM binding z-score [3] | PBM binding z-score [4] | PBM binding z-score [5] | PBM binding z-score [6] | PBM binding z-score [7] | PBM binding z-score [8]
CCTACTGGCCCAAAAAGGTCATTGATGCCGATAA | 4.52 | 4.52 | 4.12 | 0.618 | 5.25 | 3.39 | 1.13 | 2.65
CCTCGGAGGACAACAAGAGGTCAGAGCTGCCAGA | 3.8 | 4.13 | 3.8 | 0.726 | 2.93 | 2.86 | 0.992 | 1.54
ATACCAAGGTGATCGTGAGGTCGTGGATACTAAC | 1.77 | 2.71 | 0.919 | 0.217 | 2.04 | 3.62 | 2.99 | 1.78
CAAACTCGGTCAAAGGTCAAAGTCGAGCCAACCA | 5.08 | 8.4 | 6.7 | 2.48 | 9.27 | 4.33 | 1.31 | 3.31
CGTCCAAGGTGAAAGGTCAGTGAAGAGATGACGG | 4.53 | 6.03 | 5.76 | 0.481 | 7.85 | 3.97 | 1.23 | 1.08
ATATGTAGGATAAGGGTCATTCAGGTTGGTTCGC | 3.69 | 3.9 | 3.42 | 2.09 | 4.8 | 3.25 | 1.38 | 4.54
TCTCGGAGGACACGAAAGGTTAGAGCTCGACATC | 2.16 | 1.94 | 2.3 | 0.867 | 1.4 | 2.41 | 0.435 | 0.0953
TCGAGTAGTTTACCAATGGGGCATTCAGCTTTCT | 0.239 | -0.401 | -0.51 | 0.878 | -0.356 | -0.217 | -0.644 | -0.305
TCTAGCAGGCCAGAGGGTCACTCTAGAGGTACGG | 2.57 | 2.42 | 1.97 | 0.248 | 2.34 | 1.4 | -0.529 | 0.422
CGAACTAGGTCAAGGACAATGAATCTCCGCACGC | 3.13 | 3.87 | 4.64 | 1.52 | 2.78 | 3.12 | 2.15 | 0.633
ACAGACAGGTGAGTGAAGGTAAATCAGCTGGACG | -0.00718 | 0.297 | 0.417 | -0.64 | 0.24 | 1.31 | -0.577 | -0.366
CGTCCAAGGTCAGCAGGTCAGTGAAAGCGACGTG | 5.12 | 6.35 | 6.64 | 2.54 | 4.82 | 4 | 2.28 | 1.77
ATACCAAGGCGATCGTGAGGTCGTTGATACTAAC | 0.905 | 0.636 | 0.0519 | 0.303 | 0.794 | 2.26 | 1.5 | 1.85
GGAACGAGGGCAAGTTGATAGCCGAGTTTGATGG | 1.56 | 1.84 | 2.12 | 2.37 | 0.956 | 1.22 | -0.266 | 1.92
GCTCGGTGGACAAGGTCAGAGCTTTGTCCGTAGA | 2.7 | 2.44 | 2.14 | 0.246 | 1.96 | 2.48 | 1.14 | 0.24
GCGACAGGGGCAAAGCAGGTTACCATAAGGTTGG | 1.21 | 1.06 | 0.918 | 0.664 | 1.06 | 3.83 | 0.135 | 0.281
GCAGACAGGTGAAACGCAGGTAACTCGGGGTGGC | 0.185 | 0.966 | 0.131 | -0.847 | 0.633 | 1.55 | -0.0919 | -0.486
ATCGAGAGGTCGTGAGGTGAGTATACAGAAAGGC | 2.4 | 3.66 | 3.28 | 1.43 | 4.24 | 3.36 | 1.63 | 1.87
ACTAGCAGGCCAATGGTCACTCAAGATTAGTCCG | 0.496 | 0.131 | 0.545 | -0.107 | 0.0416 | -0.312 | -0.672 | -0.707

Sequence | PBM binding z-score [1] | PBM binding z-score [2] | PBM binding z-score [3] | PBM binding z-score [4] | PBM binding z-score [5] | PBM binding z-score [6] | PBM binding z-score [7] | PBM binding z-score [8]
TCATATAGGTAAAGGTGATAGTCGAACGATATGA | 0.45 | 0.866 | 0.944 | 0.699 | 1.19 | 0.353 | -0.589 | -0.591
TCTTATAGGTAAACAGGTGAAAGTCCGTAAGTTA | 0.802 | 0.615 | 0.392 | 1.1 | 0.864 | 0.793 | 0.397 | 0.462
ATCTGTAGGTAAAAGTTCAGTGAATCCCGAGGAT | 2.42 | 1.79 | 1.84 | 0.663 | 1.65 | 0.83 | -0.173 | 1.36
CAAACTAGGTCACCGGAACGTCAAAGTCCGCATG | 3.74 | 4.82 | 5.62 | 1.46 | 3.86 | 3.55 | 1.88 | 1.08
ATCTCTAGGTAACCACGTTCAGTGAATGCCGAAC | 0.366 | 0.142 | 0.288 | -0.101 | 0.112 | 0.672 | 0.721 | 0.344
AGAATGAGGTTATACGTAGATCAGGGACGAAAGT | 0.962 | 1.77 | 1.35 | 1.87 | 2.14 | 2.39 | 0.878 | 1.06
TTTAGCAGGCCAGAGGGTCACTCAAGAGGTACGG | 2.65 | 2.51 | 2.02 | -0.755 | 2.32 | 1.6 | -0.313 | 0.332
TCTATTGGTTGAAGGGCAACCGACGAGTCCGTTT | 1.17 | 0.455 | 0.586 | 1.37 | 0.744 | 0.279 | 0.101 | 1.24
ACTAGCAGGCCAAGGGTCGCTCAAGATTAGTCCG | 0.923 | 1.12 | 0.872 | -0.27 | 1.13 | 0.795 | -0.633 | -0.246
ATCTCTAGGTAAAAGTCCAGTGAATCCCGAGGAT | -0.174 | 0.275 | 0.393 | -0.403 | -0.00664 | 0.296 | 0.175 | 0.187
GATGCTAGGTCAGGTTGGTCAGCTAACGGGTACG | 3.1 | 2.37 | 3.92 | 0.468 | 1.16 | 1.92 | 0.898 | 0.958
ACCATTAGTTGACTTAGGGCAACCGATACGACGC | 1.34 | 0.733 | 0.851 | 0.744 | 0.478 | 1.61 | 0.915 | 0.163
ATTTCTAGGTAACCAAGTTCAGTGAATGCCGAAC | 1.55 | 0.786 | 0.952 | 0.875 | 0.621 | 1.81 | 0.761 | 3.08
TCATATAGGTAATACTGGTGAAAGTCGGCATCTA | -0.0217 | 0.407 | 0.265 | 1.59 | 0.819 | 0.113 | -0.05 | 0.596
ATCTCTAGGTAAAGATAGTTCAGTGCATGCAAAT | 1.11 | 0.406 | 0.733 | -0.0342 | 0.191 | 0.926 | 0.229 | 1.15
TCTCGTAGATCAACAGGAGGTTAAGAAAGATCGA | 0.63 | 0.917 | 0.145 | 0.538 | 1.01 | 0.902 | -0.325 | -0.382
ATATGTAGGTTAGCTGGGGTCATACAGACTAGGC | 3.9 | 4.36 | 3.32 | 1.64 | 6.14 | 5.18 | 3.83 | 4.09
TCTTGTAGATCAACAGGAGGCTAAGAAAGATCGA | -0.642 | 0.0636 | -0.13 | 0.0884 | -0.111 | -0.56 | -1.25 | -0.893
TCTCGGAGGACACGAAGGTCAGATCTTTCCAGAG | 3.7 | 3.45 | 4.36 | 1.15 | 2.48 | 2.94 | 0.979 | 2.36

Sequence | PBM binding z-score [1] | PBM binding z-score [2] | PBM binding z-score [3] | PBM binding z-score [4] | PBM binding z-score [5] | PBM binding z-score [6] | PBM binding z-score [7] | PBM binding z-score [8]
ACTATTAGTTGAGACGAGGGCAACCCATAGGTTG | 1.45 | 0.739 | 0.903 | 0.366 | 0.748 | 2.42 | 0.54 | 0.783
TCTCAGAGGACACGAAAGGTCAGAGCTCGACATC | 4.95 | 5.29 | 6.24 | 1.46 | 4.47 | 3.77 | 0.917 | 0.991
CAAACTAGGTCACAGATGTCAAAGTCCGTGCGTA | 3.51 | 4.42 | 4.89 | 2.36 | 3.86 | 3.36 | 1.68 | 1.91
TCTTGTAGATCAACAGGAGGTTAGGAAAGATCGA | 0.164 | 0.361 | 0.196 | 0.233 | 0.348 | 0.437 | -0.828 | -0.458
TAACCAAGGTGAAGGTCGTTGATCCCTCTGTAGA | 1.83 | 1.4 | 1.38 | 0.174 | 1.87 | 2.32 | 0.878 | 0.809
ATCTCTAGGTAACAAGTTCAGAGAAAGAGAGGAC | 1.98 | 1.45 | 1.32 | 0.95 | 1.04 | 1.49 | 0.815 | 2.72
CCTAGCTGGTCAGGAGGTCACACACCGGATATGA | 4.31 | 5.14 | 4.44 | 0.548 | 4.69 | 3.36 | 2.01 | 2.14
TCTCGGAGGACACGAAAGGACAGAGCTCGACATC | 1.82 | 1.33 | 2.48 | 0.518 | 0.152 | 2.23 | 0.669 | -0.424
ATCGAAAGGTCGACGAGGTCAGTATACACCGTTT | 4.63 | 5.73 | 5.72 | 2.48 | 5.75 | 4.67 | 2.54 | 4.57
TCTCGGAGGACACGAAGGTTAGAGCTTTCCAGAG | 1.26 | 0.969 | 1.89 | 0.169 | 0.126 | 1.59 | 0.277 | -0.226
GCAGACAGGTGAAACGCAGGTAACTCAGGGTGGC | 0.13 | 0.712 | 0.0344 | -0.777 | 0.519 | 1.42 | -0.615 | -0.666
CCTACCGGGCCACGAAAGGTCATTGATTCAGTGA | 4.84 | 4.67 | 4.47 | 0.0824 | 4.98 | 4.19 | 1.46 | 2.22
CAGCCTAGGTCAGGGCCTGTATAGGAGGAACGTT | 2.38 | 2.68 | 3.88 | -0.731 | 1.46 | 1.88 | -0.108 | -0.924
TCTAGCAGGCCAGAGCGTCACTCAAGAGGTACGG | -0.99 | -0.32 | -0.282 | -0.0985 | -0.0625 | -1.43 | -1.22 | -0.792
CCTACTGGGCCATTTAGAGGTCATTGATCATATG | 3.87 | 4.06 | 2.72 | 1.45 | 3.21 | 3.31 | 1.7 | 3.36
CTTCAAAGTTCAACTAAGGTAACGTAAAGCACGC | 4.33 | 5.92 | 6.84 | 4.36 | 5.26 | 5.38 | 2.06 | 3.94
CGAACTAGGTCACGAAAGGTCAAAGTCGAATGAC | 6.05 | 7.91 | 8.67 | 2.37 | 8.55 | 5.01 | 2.52 | 3.39
CTCGAAAGGTCGGGTGAGGTGAGTATACGGATAA | 3.12 | 3.42 | 3.43 | 0.73 | 3.05 | 5.11 | 1.91 | 0.829
